# From paper PMC5540273 (PLoS ONE, 2017)
# Experiments:
# Details in all cases: concentration: 1 μM,replicates: in singlicate; n = 1
# NIM1 = system: T1, NIM1
# T1 construct: gene MGC42105
# NLK = system: NLK
# OSR1 = system: T2, OSR1
# T2 construct: gene OXSR1
# PAK1 = system: PAK1
# PAK2 = system: PAK2
# PAK3 = system: PAK3
# PAK4 = system: PAK4
# PAK6 = system: PAK6
# PAK7 = system: PAK7
# PCTK1 = system: T3, PCTK1
# T3 construct: gene CDK16
# 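Further: KINOMEscan kinase panel screen.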
SMILES,%Inh (NIM1) [%],%Inh (NLK) [%],%Inh (OSR1) [%],%Inh (PAK1) [%],%Inh (PAK2) [%],%Inh (PAK3) [%],%Inh (PAK4) [%],%Inh (PAK6) [%],%Inh (PAK7) [%],%Inh (PCTK1) [%]
C[C@H]1Oc2cc(cnc2N)-c2c(nn(C)c2C#N)CN(C)C(=O)c2ccc(F)cc21,0,5,0,8,9,36,14,2,11,0
Cl.Cl.Nc1nc(-c2ccc3c(N)n[nH]c3c2)cc(N2CCCC(NC(=O)c3ccccc3)C2)n1 (stereo not drawn) [GSK2286775],2,13,0,6,1,0,0,17,0,5
Cc1cc(C(=O)Nc2ccc(Oc3ccc4nc(NC(=O)C5CC5)cn4n3)cc2)nn1-c1ccccc1,0,2,0,0,0,3,0,15,0,0
Cc1cc2cn[nH]c2cc1-c1cccc2c(N)c(C(N)=O)nnc12,27,0,48,24,10,85,16,12,0,26
C[C@@H]1CCN(C(=O)CC#N)C[C@@H]1N(C)c1ncnc2[nH]ccc12,7,12,0,0,0,1,0,0,0,0
Nc1nc(Nc2ccccc2)cc(-c2ccc3c(N)n[nH]c3c2)n1 [GSK2225749],15,3,14,27,9,0,0,0,0,0
Cc1ccc2c(-c3ccncc3)c(-c3ccc(F)cc3)nn2c1.Cl [GW461484],13,91.3,0,29,30,19,0,7,4,0
O=C(NCCNc1ccnc(NCc2ccc(F)cc2)n1)c1cc2ccccc2s1 [GSK1379944],0,88,11,15,20,0,0,57,0,8
CCN(CC)CCCCNc1ncc2cc(-c3c(Cl)cccc3Cl)c(NC(=O)NC(C)(C)C)nc2n1,6,81,0,18,2,7,0,0,16,0
O=C(NCCCN1CCOC1=O)c1cnc(NCc2cc(Cl)ccc2Cl)nc1NC1CCCC1,2,17,0,9,17,0,18,16,2,0
C[C@@H](Oc1cc(-c2cnn(C3CCNCC3)c2)cnc1N)c1c(Cl)ccc(F)c1Cl,8,0,36,12,9,0,12,0,0,25
Cl.Cl.NC[C@H](CC1CCCCC1)NC(=O)c1cc(Br)c(-c2ccnc3[nH]ccc23)s1 [GSK1581427],22,0,20,38,36,81,12,28,42,3
CCn1c(-c2nonc2N)nc2c(C#CC(C)(C)O)nc(OCCN)cc21.Cl.Cl [GSK902056],10,0,32,11,36,10,68,45,93.4,2
Cc1occc1-c1nc(N)c(OC[C@@H](N)Cc2c[nH]c3ccccc23)cc1-c1cc2c(C)n[nH]c2cn1 [GSK1660450],74,17,13,97.8,86,75,0,11,9,10
CCN(CC)CCOc1ccc(Nc2ncc3cc(-c4c(Cl)cccc4Cl)c(=O)n(C)c3n2)cc1 [SB-601273],96.4,99.3,16,82,17,47,53,41,,0
COc1ccc(C[C@@H](CN)NC(=O)c2cc(Br)c(-c3ccnc4[nH]ccc34)s2)cc1.Cl.Cl [GSK1389063],13,0,34,78,62,93.9,89,89,98.7,16
Cl.Cl.NC[C@H](Cc1ccc(C(F)(F)F)cc1)NC(=O)c1cc(Br)c(-c2ccnc3[nH]ccc23)s1 [GSK1487252],4,0,0,37,33,83,0,25,33,0
Cl.Oc1cc(-c2nc(-c3ccccc3)[nH]c2-c2ccncc2)ccc1Cl [SB-386023],0,90,8,0,20,0,0,5,1,0
Cc1n[nH]c2ccc(-c3cc(OC[C@@H](N)Cc4ccccc4)cnc3-c3ccoc3)cc12.O=C(O)C(F)(F)F.O=C(O)C(F)(F)F [GSK507358],20,3,12,88,40,27,0,3,56,4
CC(C)Nc1cc(-c2ccc3c(N)n[nH]c3c2)nc(N)n1 [GSK2221681],0,0,0,34,26,0,0,0,0,0
C=CC(=O)Nc1cc2c(Nc3ccc(F)c(Cl)c3)ncnc2cc1OCCCN1CCOCC1 [GW781483],36,0,0,0,14,0,15,0,0,1
CC(C)N1C(=O)Cc2cc(Nc3ncc(C(F)(F)F)c(NCc4cccc(S(C)(=O)=O)c4)n3)ccc21,51,0,5,8,0,19,7,6,25,0
Cc1ccc(-n2nc(C(C)(C)C)cc2NC(=O)Nc2ccc(OCCN3CCOCC3)c3ccccc23)cc1 [GW839464],0,,0,0,0,35,10,12,0,0
CN(C)CCOc1ccc(-c2cc(-c3c[nH]nc3-c3ccccn3)ccn2)cc1 [GW835314],10,0,0,0,0,24,0,90,4,3
NC(=O)c1cc(-c2ccccc2)cc2c(C3CCNCC3)c[nH]c12 [GSK301362],15,28,14,30,27,38,0,0,4,9
CN(C)CC(O)COc1ccc(Nc2nccc(-c3cnn4nc(N5CCOCC5)ccc34)n2)cc1 (stereo not drawn) [GW767488],51,11,54,17,34,4,25,30,9,97.6
CNC(=O)c1ccccc1Sc1ccc2c(/C=C/c3ccccn3)n[nH]c2c1,8,100,0,9,8,0,2,10,40,
